{"source": "paper PMC7819943", "about": "“Rice protein-binding microarrays: a tool to detect cis-acting elements near promoter regions in rice”", "note": "The full ranking holds about 39,000 sequences; the median of “fluorescence intensity (a.u.)” is about 4,300, and the highest 2% start at about 39,000. For the sample, the highest values were picked, then their nearest neighbours and some sequences at random."}
{"target": "T1, OsSMF1 (Oryza sativa, UniProt Q6ZLB0 1-436)", "T1 sequence": "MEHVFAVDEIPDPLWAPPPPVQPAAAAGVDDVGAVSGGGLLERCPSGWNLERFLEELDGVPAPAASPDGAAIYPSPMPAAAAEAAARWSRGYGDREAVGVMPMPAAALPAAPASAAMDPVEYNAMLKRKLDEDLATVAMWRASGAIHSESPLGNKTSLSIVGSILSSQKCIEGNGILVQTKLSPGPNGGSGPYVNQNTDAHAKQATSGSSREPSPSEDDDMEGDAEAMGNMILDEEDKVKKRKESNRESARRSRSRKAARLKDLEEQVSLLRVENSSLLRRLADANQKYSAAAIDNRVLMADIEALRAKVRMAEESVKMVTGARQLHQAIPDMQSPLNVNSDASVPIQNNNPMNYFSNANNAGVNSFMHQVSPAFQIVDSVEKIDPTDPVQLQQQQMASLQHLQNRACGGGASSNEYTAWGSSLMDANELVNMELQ", "experiment": "protein-binding microarray (RPBM); PBS, 2% BSA, 51.3 ng/ul salmon testes DNA, 50 uM zinc acetate, 200 nM TF, 25 C, 1 h; high values mean tight binding", "conditions": "protein: recombinant; tags: N-terminal polyhistidine and DsRed monomer fusion (pET32a); chain copies: 2; label: CyDye5-dUTP incorporated in the synthesized complementary strand; 3' TTTTT single-stranded linker to array surface; dsDNA, one strand shown", "in_short": "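Binding signal is defined as the fluorescence intensity of each feature in arbitrary units, read on an Axon 4000B scanner. Transcription factors with N-terminal polyhistidine and DsRed fusions came from E. coli BL21-CodonPlus and were purified on Ni–NTA. They were incubated at 200 nM for 1 h at 25 °C on a custom Agilent array that had been made double-stranded with Cy5-dUTP, with 50 µM zinc acetate present, and the array was washed.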"}
{"sequence": "GTCCTAAAGTACTTATTGTGTCCGGTTTTGGTTAGTTAAGCGGAGTCACCTAGTGCAG", "binding signal": "3210 fluorescence intensity (a.u.)"}
{"sequence": "AGAGAATTATGGAGAGGGGAGGGGAGGGGCAGCAAAAGAGCGGAGTCACCTAGTGCAG", "binding signal": "4210 fluorescence intensity (a.u.)"}
{"sequence": "ATGAAAGGGAATGTGTGGTGGAGGAGGTGGCTGAGAGATTCGGAGTCACCTAGTGCAG", "binding signal": "3340 fluorescence intensity (a.u.)"}
{"sequence": "TTCACAACACTTGCATGAACTCAGGTGTCAATGGTAAGGTCGGAGTCACCTAGTGCAG", "binding signal": "3560 fluorescence intensity (a.u.)"}
{"sequence": "AATTGGACAATTCATCATAAATTTTGCATGAATGATGACACGGAGTCACCTAGTGCAG", "binding signal": "3750 fluorescence intensity (a.u.)"}
{"sequence": "TCAGTAGGCCAGTAGCTAGCTGCTGCCTTCACACATCAATCGGAGTCACCTAGTGCAG", "binding signal": "3160 fluorescence intensity (a.u.)"}
{"sequence": "CGATCTATCTTAGTTCATTCGCTGCAAATCCGACGCCTGACGGAGTCACCTAGTGCAG", "binding signal": "3240 fluorescence intensity (a.u.)"}
{"sequence": "TAATTCAGCTTAATAAATTCGTCCAGCTGTTTACTGACTGCGGAGTCACCTAGTGCAG", "binding signal": "52800 fluorescence intensity (a.u.)"}
{"sequence": "CGGTCCGGGCGATTTGACCGGTCAAAAGGCGTGGCCACGACGGAGTCACCTAGTGCAG", "binding signal": "3850 fluorescence intensity (a.u.)"}
{"sequence": "CGGGAGAGAGGATCGGGAGAGATAGGGTTAGGGTTAGGGTCGGAGTCACCTAGTGCAG", "binding signal": "3320 fluorescence intensity (a.u.)"}
{"sequence": "CAAGGCGGCCCAACCATCTTCGAAATGCGGCCCATGACGACGGAGTCACCTAGTGCAG", "binding signal": "39100 fluorescence intensity (a.u.)"}
{"sequence": "TACTACTTCCGATCAGAGCCATACCAATGCCACGACACGACGGAGTCACCTAGTGCAG", "binding signal": "4090 fluorescence intensity (a.u.)"}
{"sequence": "GGTGTGTATTGACGCACCACGTATGTCTATCTTCTTTCGTCGGAGTCACCTAGTGCAG", "binding signal": "3820 fluorescence intensity (a.u.)"}
{"sequence": "GGCCAGGATGATCGAGCACTTGGTTGTGACACAGAGGGTGCGGAGTCACCTAGTGCAG", "binding signal": "3220 fluorescence intensity (a.u.)"}
{"sequence": "TTGTGATGTCCACGTATTCAGGATTAGACCACAGGCCCGGCGGAGTCACCTAGTGCAG", "binding signal": "8170 fluorescence intensity (a.u.)"}
{"sequence": "GGCCCACGTGGGTCCCACACTGACTCAGCTGCCACGTGGGCGGAGTCACCTAGTGCAG", "binding signal": "38600 fluorescence intensity (a.u.)"}
{"sequence": "TTCGAGCAACTCTACCTGGATCCAGACCAACCCCAGTAGACGGAGTCACCTAGTGCAG", "binding signal": "50400 fluorescence intensity (a.u.)"}
{"sequence": "TTCATATTTATTTGATGACGTGGCTAATCCTGGTCGGATCCGGAGTCACCTAGTGCAG", "binding signal": "40700 fluorescence intensity (a.u.)"}
{"sequence": "CGAGTGCCACGCGTGCGCCCACCGCCACGTCACCGATCCCCGGAGTCACCTAGTGCAG", "binding signal": "53800 fluorescence intensity (a.u.)"}
{"sequence": "AGAGGCATGGGAGTCATGTTCAGGGTGATGGGAGATGGAGCGGAGTCACCTAGTGCAG", "binding signal": "3260 fluorescence intensity (a.u.)"}
{"sequence": "ACAAACTTTGTATACGTGTATAAAATATTGATATATGTACCGGAGTCACCTAGTGCAG", "binding signal": "4410 fluorescence intensity (a.u.)"}
{"sequence": "GTCTGGCTGCTGATGGTGATGATGCTGACTTGTGACGAGTCGGAGTCACCTAGTGCAG", "binding signal": "3620 fluorescence intensity (a.u.)"}
{"sequence": "CGTCCACCGCGCCGCCGCCGCCCTCCGTCACGCGCGCGCTCGGAGTCACCTAGTGCAG", "binding signal": "3270 fluorescence intensity (a.u.)"}
{"sequence": "TCTCAACCCTCAGGTAATCTACTGCTGCGCGTGGTGAATCCGGAGTCACCTAGTGCAG", "binding signal": "4080 fluorescence intensity (a.u.)"}
{"sequence": "TATGCCAAAGAGAAGCCTCGTCAGCCATCCCTTTGGCCACCGGAGTCACCTAGTGCAG", "binding signal": "7800 fluorescence intensity (a.u.)"}
{"sequence": "GGTCAAGAGCGCATCCAGCATGTCGTCGTGTACCTGACCGCGGAGTCACCTAGTGCAG", "binding signal": "3720 fluorescence intensity (a.u.)"}
{"sequence": "CACGCCAACTAGGATGGATAGATGGGCCACATGTATTCCACGGAGTCACCTAGTGCAG", "binding signal": "3530 fluorescence intensity (a.u.)"}
{"sequence": "CCAGTACATTTTGTACTACTACTTCGAACGGGCATGGTCGCGGAGTCACCTAGTGCAG", "binding signal": "29700 fluorescence intensity (a.u.)"}
{"sequence": "GGTTGAATCAAATTGTTCCTCTGTTACACTTACACATCATCGGAGTCACCTAGTGCAG", "binding signal": "3250 fluorescence intensity (a.u.)"}
{"sequence": "GGGAACATTGTGTGCCAAAATTGACTCACGAATATACAAGCGGAGTCACCTAGTGCAG", "binding signal": "3340 fluorescence intensity (a.u.)"}
{"sequence": "TCCCGCAGGAGTTCCACCCACGTGTCATAAACCATTACAGCGGAGTCACCTAGTGCAG", "binding signal": "12800 fluorescence intensity (a.u.)"}
{"sequence": "ATTGAAAAGTTTGGTTCAAATTAAAATTTTAGTAACAAAACGGAGTCACCTAGTGCAG", "binding signal": "24300 fluorescence intensity (a.u.)"}
{"sequence": "GCGTGGTGCGTATCGTGCTCATCGCATCGGCCTCCGTATACGGAGTCACCTAGTGCAG", "binding signal": "40000 fluorescence intensity (a.u.)"}
{"sequence": "CACAACTTTTGATTTCAGGACATATGTGTTCAGCTTTCCTCGGAGTCACCTAGTGCAG", "binding signal": "3370 fluorescence intensity (a.u.)"}
{"sequence": "CTCCGCCGCTGGCCGCCTTGCCTGCTTGAGAGGAGGAGAGCGGAGTCACCTAGTGCAG", "binding signal": "26800 fluorescence intensity (a.u.)"}
{"sequence": "TCAAATTGTCACATAAGCGTCATGTCAATGCCACGTCAGACGGAGTCACCTAGTGCAG", "binding signal": "27200 fluorescence intensity (a.u.)"}
{"sequence": "ACCCAACGGTGATGATGTCAGCTGACGTGGCGCCCCGGAGCGGAGTCACCTAGTGCAG", "binding signal": "40500 fluorescence intensity (a.u.)"}
{"sequence": "GCACCTCGCAATATCCATGGTCCCCGCTGCCCGTGGACTCCGGAGTCACCTAGTGCAG", "binding signal": "41200 fluorescence intensity (a.u.)"}
{"sequence": "ATTATTAAAATATATAAATATTGAATTTAATAAAATAATTCGGAGTCACCTAGTGCAG", "binding signal": "26400 fluorescence intensity (a.u.)"}
{"sequence": "ATCTCTAAACACCAAATTTGACACCGATCCACGTGCACACCGGAGTCACCTAGTGCAG", "binding signal": "7210 fluorescence intensity (a.u.)"}
{"sequence": "ATAGTGGTTTTGGCTGACGTGGCGCCTACGTGGCTAATTTCGGAGTCACCTAGTGCAG", "binding signal": "19600 fluorescence intensity (a.u.)"}
{"sequence": "CGGTTGAATTGTTCTTGGCATCATCGGGTGTAACCGTGTACGGAGTCACCTAGTGCAG", "binding signal": "3350 fluorescence intensity (a.u.)"}
